The values that follow come from PubChem BioAssay AID624256 (NMMLSC, 2012).

The whole screen tested about 360,000 compounds, of which about 3,700 (1%) were called active. About 2% were inconclusive and are not listed.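 Rule for the calls: active = normalized GFP-positive differentiation at or above the plate's own cutoff, the solvent-only control mean plus 3 SD; inconclusive = no clear call, values can overlap the other calls; inactive = the rest.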 Only a selection was taken, and actives are over-represented in it overall.

The test can be described thus: induction of myeloid progenitor differentiation, primary screen, cell-based, flow cytometry, MLPCN library (AID 624256).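 For GFP+ MAC1+ double positive: cells exposed to compound for four days before flow analysis.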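 For normalized GFP-positive differentiation: cells exposed to compound for four days before flow analysis; 0% = DMSO wells and 100% = fulvestrant positive control at 5 µM.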 The note with it: ER-HoxA9 myeloid progenitors, lysozyme-GFP differentiation, at 10 µM; GFP+ MAC1+ double positive: measured here: differentiation confirmed by MAC1 staining, stronger effect = higher value; normalized GFP-positive differentiation: stronger effect = higher value.
Take `CC(OC(=O)CCCc1c[nH]c2ccccc12)C(=O)Nc1ccc(S(N)(=O)=O)cc1` (stereo unspecified): the GFP+ MAC1+ double positive is 0.5% and the result was inactive.

For the compound `Cc1cc(C)c2nc3nc(C)cc(C)c3c(N)c2c1`, the GFP+ MAC1+ double positive was 2.1% and the normalized GFP-positive differentiation was 151% (active).

On to `OC(c1ccccc1)(c1ccccc1)C1CCN(CCCOc2ccccc2)CC1`, for which the GFP+ MAC1+ double positive stood at 0.9% and the result was inactive.

Turning to `COc1cccc(NC(=S)C(C#N)=C2N(C)c3ccccc3N2C)c1`, the GFP+ MAC1+ double positive stood at 0.3% and the compound was classed as inactive.

Consider `CCCCCc1c(-c2cccc(Br)c2)ncn1CCc1ccccc1OC`, for which the GFP+ MAC1+ double positive turned out to be 1% and the call was inactive.

Consider `CN(Cc1ccccn1)Cc1nc(-c2ccc(Cl)cc2)no1`, for which the GFP+ MAC1+ double positive turned out to be 0.5% and the normalized GFP-positive differentiation was 34.3% (active).

With `CC(OC(=O)CCc1nc(=O)c2ccccc2n1C)C(=O)NCc1ccc2c(c1)OCO2` (stereo unspecified), the GFP+ MAC1+ double positive came out at 0.9% and the call was inactive.

In the case of `c1ccc(Cc2c(-c3ccco3)nc3c4ccccc4ccn23)cc1`, the GFP+ MAC1+ double positive is 1.5% and the outcome was inactive.

As to `CC(C)NC(=O)C1(C)CCCCN1Cc1cccc(C(F)(F)F)c1` (stereo unspecified), the GFP+ MAC1+ double positive turned out to be 1.4% and the result was inactive.

Turning to `Cc1ccc2[nH]c(=O)c(-c3nc4c(C)cccn4c3NCc3ccco3)cc2c1`, the GFP+ MAC1+ double positive came to 0.8% and the outcome was inactive.

For `O=C1Nc2ccccc2-n2nnnc2C1N1CCN(c2cccc(C(F)(F)F)n2)CC1` (stereo unspecified), the GFP+ MAC1+ double positive turned out to be 1.4% and the compound was called inactive.

For `CN1CCN(CCC(=O)N/N=C/C=C2\N(C)c3ccccc3C2(C)C)CC1`, the GFP+ MAC1+ double positive was 2.2% and the normalized GFP-positive differentiation is 224% (active).

Consider `CCN1C[C@@H]2[C@@H]3C(=O)N(Cc4ccccc4)C(=O)[C@@H]3[C@](C)(C1=O)N2C(=O)c1ccc(C(C)(C)C)cc1`, for which the GFP+ MAC1+ double positive amounted to 1.2% and the compound was classed as inactive.

Regarding `CN(C)CCCNC(=O)/C=C/c1ccc(OCc2c(F)cccc2Cl)cc1`, the GFP+ MAC1+ double positive was determined as 0.3% and the call was inactive.

For `Nc1ccc(S(=O)(=O)NC(=O)c2ccccc2)cc1`, the GFP+ MAC1+ double positive is 0.9% and the result was inactive.

For the compound `O=C(Nc1ccc(S(=O)(=O)NCC2CCCO2)cc1)c1ccc(F)cc1` (stereo unspecified), the GFP+ MAC1+ double positive amounted to 0.4% and the compound was classed as inactive.

For the compound `COC(=O)[C@]12CCCCC=C1N(Cc1ccc(Cl)cc1Cl)C(=O)[C@H](CC(=O)NCc1cccc3ccccc13)C2`, the GFP+ MAC1+ double positive turned out to be 1.1% and the result was inactive.

With `CCN(Cc1cc2cc(C)ccc2[nH]c1=O)S(=O)(=O)c1ccccc1`, the GFP+ MAC1+ double positive came out at 0.4% and the compound was called inactive.

For the compound `Cc1cc(=O)oc2c1c(C)nn2-c1ccc(Cl)cc1`, the GFP+ MAC1+ double positive came to 0.3% and the outcome was inactive.

Turning to `CN(CC(=O)Nc1cccc(F)c1)C(=O)CC1CCCC1`, the GFP+ MAC1+ double positive is 0.8% and the result was inactive.

Consider `CCCCNC(=O)c1nc(C2CCN(S(=O)(=O)c3ccc(F)c(F)c3)CC2)oc1-c1cccc(C(F)(F)F)c1`, for which the GFP+ MAC1+ double positive came to 0.6% and the compound was classed as inactive.

Take `COc1ccc(C2CC(c3cccc(OC)c3)=NN2c2ccc(S(N)(=O)=O)cc2)cc1` (stereo unspecified): the GFP+ MAC1+ double positive was determined as 8.9% and the normalized GFP-positive differentiation is 14.9% (active).

Regarding `CCCCCCc1cc2cc(-c3nnc(-c4ccccc4)o3)c(=O)oc2cc1O`, the GFP+ MAC1+ double positive worked out at 56.6% and the normalized GFP-positive differentiation was 197% (active).

Regarding `O=S1(=O)C[C@@H](N2CCN(CCO)CC2)[C@H](COCc2ccccc2)N1`, the GFP+ MAC1+ double positive worked out at 0.9% and the outcome was inactive.

Turning to `O=C(C[n+]1ccc2c(c1)nnn2-c1ccccc1)c1ccc(Cl)cc1`, the GFP+ MAC1+ double positive came to 0.8% and the normalized GFP-positive differentiation is 63.4% (active).

`CN(C)C(CNC(=O)c1cccc(S(=O)(=O)N2CCc3ccccc3C2)c1)c1ccccc1` (stereo unspecified): the GFP+ MAC1+ double positive came out at 0.7% and the outcome was inactive.

As to `CN(CC(=O)Nc1ccc(Cl)c(C(F)(F)F)c1)C(=O)CCC(=O)c1ccccc1`, the GFP+ MAC1+ double positive was 1% and the call was inactive.

For `COc1ccc(-c2cc3c(c4c2ccn4C)C2CCC3C2)cn1` (stereo unspecified), the GFP+ MAC1+ double positive was found to be 1.4% and the compound was classed as inactive.

Take `C#CCNC(=O)C[C@@H]1C[C@@]2(C(=O)OCC)CCCC=C2N(Cc2ccco2)C1=O`: the GFP+ MAC1+ double positive was 1.5% and the compound was called inactive.

Consider `CCOc1ccc(CC(=O)NCCS(=O)(=O)N2CCN(c3ccccc3)CC2)cc1`, for which the GFP+ MAC1+ double positive turned out to be 0.6% and the outcome was inactive.

On to `Cc1ccc2cc(CN(c3ccc(C)c(C)c3)S(C)(=O)=O)c(=O)[nH]c2c1`, for which the GFP+ MAC1+ double positive turned out to be 0.3% and the compound was called inactive.

`CN1/C(=c2/s/c(=C3/C(=O)N(c4ccccc4)NC3=Nc3ccccc3)n(C)c2=O)C(C)(C)c2ccccc21`: the GFP+ MAC1+ double positive was determined as 13.2% and the normalized GFP-positive differentiation is 200% (active).

On to `Cc1ccc(NC(=O)CCN2C(=O)c3ccccc3C2=O)cc1C`, for which the GFP+ MAC1+ double positive is 0.6% and the result was inactive.

For the compound `CC(C)Oc1ccc(Cc2n[nH]c(=S)n2Cc2ccccc2)cc1Cl`, the GFP+ MAC1+ double positive came to 0.3% and the compound was called inactive.

Consider `COc1ccc(/C=C2\SC(=S)N(CCC(=O)N3CCOCC3)C2=O)cc1OC`, for which the GFP+ MAC1+ double positive was determined as 0.9% and the call was inactive.

Take `O=C(NCc1cccnc1)c1cc(C2CCCN(C(=O)CCCc3ccccc3)C2)on1` (stereo unspecified): the GFP+ MAC1+ double positive was found to be 0.8% and the compound was classed as inactive.

For `CC(NC(=O)COC(=O)c1ccc(Cl)cc1O)c1ccc(F)cc1` (stereo unspecified), the GFP+ MAC1+ double positive amounted to 6.2% and the normalized GFP-positive differentiation is 140% (active).

For `CCOC(=O)C1C(C)C(C(C)(C)C)N(S(=O)(=O)c2ccc(C)cc2)C1c1ccccc1` (stereo unspecified), the GFP+ MAC1+ double positive came to 2.4% and the outcome was inactive.

Regarding `C[C@]12c3[nH]c4ccc(Cl)cc4c3CCN1C(=O)[C@@H](CC(=O)NCCCn1ccnc1)C[C@@H]2C(=O)N1CCOCC1`, the GFP+ MAC1+ double positive turned out to be 0.6% and the call was inactive.

On to `O=C(Cc1ccc(-c2ccccc2)cc1)NC(c1ccccc1)c1ccccc1`, for which the GFP+ MAC1+ double positive worked out at 0.3% and the result was inactive.

As for `Cc1cc(NC(=O)CCN2CCN(Cc3ccccc3)CC2)ccc1Br`, the GFP+ MAC1+ double positive amounted to 0.5% and the compound was called inactive.

As for `CCOC(=O)C1=C(CN2CCc3ccccc32)NC(=O)NC1c1ccc(Cl)cc1` (stereo unspecified), the GFP+ MAC1+ double positive was 3.7% and the compound was called inactive.

With `CCCN(CCC)c1nc2c(C)cccn2c(=O)c1/C=C1/SC(=S)N(Cc2ccco2)C1=O`, the GFP+ MAC1+ double positive is 9.4% and the normalized GFP-positive differentiation is 389% (active).
